Reference: PubChem BioAssay (Tox21)
Values joined by “and” are separate entries in the source; they are usually repeats but may differ in a detail not shown here. Equal entries are not always repeated. Records with an inconclusive call do not appear. Where a structure was tested more than once in an assay, its records may differ in their call. Active and inactive are the calls of the source. Calls come from the whole dose curve.

Assays:
[1] = molecular target: Acetylcholinesterase (Homo sapiens) (UniProt P22303); assay: Acetylcholinesterase (AChE) small molecule antagonists: colormetric cell-based qHTS assay (AID 1347395); note: nearly all actives have a fitted effect of over 30% in size; note: potency is the fitted concentration of half-maximal effect
Procedure, shortened: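 Quantitative HTS in attached SH-SY5Y cells: 30 min compound exposure, then 90 min with acetylthiocholine and DTNB at 37 C; colour from thiocholine reports AChE activity.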

[2] = molecular target: Acetylcholinesterase (Homo sapiens) (UniProt P22303); assay: Acetylcholinesterase (AChE) small molecule antagonists: enzyme-based qHTS assay (AID 1347397); conditions: Potency: AChE enzyme activity inhibition; outcome: AChE enzyme activity inhibition; note: nearly all actives have a fitted effect of over 55% in size; note: potency is the fitted concentration of half-maximal effect
Procedure, shortened: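 rhAChE 50 mU/mL (dispensed) + cpd or DMSO, 30 min RT; add DTNB/acetylthiocholine cocktail, 10 min RT; colorimetric thiocholine readout. qHTS, 1536-well format.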

[3] = molecular target: Acetylcholinesterase (Homo sapiens) (UniProt P22303); assay: Acetylcholinesterase (AChE) small molecule antagonists: fluorescence cell-based qHTS assay (AID 1347398); conditions: Potency: AChE activity; outcome: AChE activity; note: nearly all actives have a fitted effect of over 50% in size; note: potency is the fitted concentration of half-maximal effect
Procedure, shortened: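 Read-out is Thiolite Green fluorescence at Ex/Em = 490/520 nm, formed by reaction with thiocholine released when cellular AChE in SH-SY5Y cells hydrolyzes acetylthiocholine. Compounds were preincubated 30 min at 37 C before substrate.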

[4] = molecular target: Acetylcholinesterase (Homo sapiens) (UniProt P22303); assay: Acetylcholinesterase (AChE) small molecule antagonists: enzyme-based qHTS assay with human liver microsomes (AID 1347399); conditions: Potency: qHTS inhibition; outcome: qHTS inhibition; note: nearly all actives have a fitted effect of over 60% in size
Procedure, shortened: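 Recombinant human AChE (50 mU/mL in the enzyme mix) and human liver microsomes (0.25 mg/mL final) were preincubated with compound and NADPH (0.25 mg/mL final) for 30 min at 37 C. Acetylthiocholine/DTNB was then added; thiocholine was read colorimetrically after 10 min at room temperature.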

Measured: Potency

Chain of Acetylcholinesterase (Homo sapiens) (P22303 whole entry, looked up): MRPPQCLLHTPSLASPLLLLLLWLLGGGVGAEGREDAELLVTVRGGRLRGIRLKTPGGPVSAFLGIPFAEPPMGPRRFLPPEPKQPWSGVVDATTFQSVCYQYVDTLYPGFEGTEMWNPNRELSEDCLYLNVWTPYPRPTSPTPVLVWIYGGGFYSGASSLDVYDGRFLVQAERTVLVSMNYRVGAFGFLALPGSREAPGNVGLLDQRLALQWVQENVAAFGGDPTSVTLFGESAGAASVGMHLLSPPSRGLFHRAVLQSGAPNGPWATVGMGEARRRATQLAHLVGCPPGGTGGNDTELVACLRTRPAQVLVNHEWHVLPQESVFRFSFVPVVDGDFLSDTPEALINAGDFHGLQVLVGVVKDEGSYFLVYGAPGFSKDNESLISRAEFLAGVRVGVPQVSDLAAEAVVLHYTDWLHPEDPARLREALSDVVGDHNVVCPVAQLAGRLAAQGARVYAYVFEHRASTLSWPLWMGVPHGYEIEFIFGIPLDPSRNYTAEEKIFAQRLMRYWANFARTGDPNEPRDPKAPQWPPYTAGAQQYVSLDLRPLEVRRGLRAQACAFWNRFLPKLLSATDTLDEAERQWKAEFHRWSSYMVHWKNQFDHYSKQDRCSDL

Oc1ccc(O)c2c(O)cccc12
inactive: all assays above

C1CNCCN1
inactive: all assays above

CC(C)CCCCCOC(=O)CCCCC(=O)OCCCCCC(C)C
inactive: all assays above

CC(C)(C)c1ccc(OC2CCCCC2O)cc1 (configuration not stated)
inactive: all assays above

C=C1C(=C/C=C2\CCC[C@]3(C)[C@@H]([C@H](C)/C=C/[C@@H](O)C4CC4)CC[C@@H]23)C[C@@H](O)C[C@@H]1O
inactive: all assays above

CC(C)(C)Cl
inactive: all assays above

COc1ccc(Nc2ccccc2)c(C)c1
inactive: all assays above

CCC(C(=O)OCCN(CC)CC)c1ccccc1 (configuration not stated)
inactive: all assays above

CC(C)OC(=O)C(C)(C)Oc1ccc(C(=O)c2ccc(Cl)cc2)cc1
inactive: all assays above

CCOC(=O)c1cccnc1
inactive: all assays above

Cc1ccc2c(Cl)cc(Cl)c(O)c2n1
inactive: all assays above

O=C(c1ccc(O)c(O)c1)c1ccc(O)cc1O
inactive: all assays above

CC(C)C(=O)OCc1cccc(OC(=O)[C@@H]2N3C(=O)[C@@H](NC(=O)Cc4ccccc4)[C@H]3SC2(C)C)c1
inactive: all assays above

CC(=O)C(C)O (configuration not stated)
inactive: all assays above

CC(C)c1ccc(S(=O)(=O)O)cc1
inactive: all assays above

c1cc(CCCc2ccncc2)ccn1
inactive: all assays above

COc1ccc2c(c1)CCCC2=O
inactive: all assays above

CN(C)C
inactive: all assays above

CC(C)=CCCC(C)CCOC=O (configuration not stated)
inactive: all assays above

CSc1c(Cl)c(Cl)c(Cl)c(Cl)c1Cl
inactive: all assays above

COc1nc(N)nc2nc[nH]c12
inactive: all assays above

CCCCCCCCCCCCCCCC[N+](C)(C)Cc1ccccc1
inactive: [1] | [4]
active: [2] 82.2 µM and 32.3 µM and 38.9 µM | [3] 46.2 µM and 57.4 µM

CC(C)OB(OC(C)C)OC(C)C
inactive: all assays above

COc1cccc(O)c1
inactive: all assays above

CO/N=C(\C(=O)O)c1csc(NC(=O)CCl)n1
inactive: all assays above

COC(=O)Nc1nc2ccc(C(=O)c3cccs3)cc2[nH]1
inactive: all assays above

C[C@]12CCC(=O)C=C1CC[C@@H]1[C@@H]2[C@@H](O)C[C@@]2(C)[C@H]1CC[C@]2(O)C(=O)CO
inactive: all assays above

Oc1ccc(C(c2ccc(O)cc2)C(Cl)(Cl)Cl)cc1
inactive: all assays above

CC(C)(C)c1ccc(C(=O)CCCCl)cc1
inactive: all assays above

C=C(C)C(=O)OCCOC(=O)CC(C)=O
inactive: all assays above

OC[C@H]1O[C@@H](n2cnc3c(=S)nc[nH]c32)[C@H](O)[C@@H]1O
inactive: all assays above

CN(C)Cc1cc(C(C)(C)C)c(O)c(C(C)(C)C)c1
inactive: all assays above

OC(Cn1cncn1)(Cn1cncn1)c1ccc(F)cc1F
inactive: all assays above

CC(=O)Oc1ccc([N+](=O)[O-])cc1CCl
inactive: all assays above

Nc1ccc(O)cc1
inactive: all assays above

ONc1ccccc1
inactive: all assays above

Cn1nnc2c(C(N)=O)ncn2c1=O
inactive: all assays above

Clc1nc(C(Cl)(Cl)Cl)c(Cl)c(Cl)c1Cl
inactive: all assays above

CN1CCC[C@H]1c1cccnc1
inactive: all assays above

Cc1cnccn1
inactive: all assays above

NC(=O)c1cccc([N+](=O)[O-])c1
inactive: all assays above

C[C@@H](CN1CC(=O)NC(=O)C1)N1CC(=O)NC(=O)C1
inactive: all assays above

[Cl][Nd]([Cl])[Cl]
inactive: all assays above

CCc1ccccc1CC
inactive: all assays above

Nc1cc(S(=O)(=O)O)ccc1O
inactive: all assays above

CC(=O)OCCCc1ccccc1
inactive: all assays above

CC(C)C(=O)OC(=O)C(C)C
inactive: all assays above

Cc1cccc(C)c1NC(=O)c1ccc(N)cc1
inactive: all assays above

CC(=O)c1cc2ccccc2s1
inactive: all assays above

[Cl][In]([Cl])[Cl]
inactive: all assays above

OC[C@@H](O)[C@@H](O)[C@H](O)[C@H](O)CO
inactive: all assays above

CC(C)(C)N
inactive: all assays above

CC#N
inactive: all assays above

COc1cc(O)c(C(=O)c2ccccc2)cc1S(=O)(=O)O
inactive: all assays above

CC(=O)/C=C/C1C(C)=CCCC1(C)C (configuration not stated)
inactive: all assays above

COc1cc(CCC(C)=O)ccc1O
inactive: all assays above

C[C@]12CC[C@@H]3c4ccc(O)cc4CC[C@H]3[C@@H]1C[C@@H](O)[C@@H]2O
inactive: all assays above

CC(=O)Nc1ccc(OCC(O)CNC(C)C)cc1 (configuration not stated)
inactive: all assays above

C=C(C)[C@@H]1CC=C(C)C(=O)C1
inactive: all assays above

CCCCCCO
inactive: all assays above

C=C1C2CCC(C2)C1(C)C (configuration not stated)
inactive: all assays above

O=CC1CC=CCC1 (configuration not stated)
inactive: all assays above

CC(C)(O)c1coc(S(=O)(=O)NC(=O)Nc2c3c(cc4c2CCC4)CCC3)c1
inactive: all assays above

CCCOc1ccc2nc(NC(=O)OC)[nH]c2c1
inactive: all assays above

CC1=CCC(C(C)C)=CC1
inactive: all assays above

Nc1ccc(N)c(Cl)c1
inactive: [4]
active: [1] 8.92 µM and 22.4 µM | [2] 8.92 µM and 8.94 µM | [3] 5.63 µM and 10 µM

COc1ccc(N)c(C)c1
inactive: all assays above

CC1CCC(C(C)C)C(O)C1 (configuration not stated)
inactive: all assays above

CC(=O)Nc1c(I)c(NC(C)=O)c(I)c(C(=O)O)c1I
inactive: all assays above

C=CC(=C)CCC=C(C)C
inactive: all assays above

C[C@@H]1CC(=O)NN=C1c1ccc(NN=C(C#N)C#N)cc1
inactive: all assays above

CCC(=O)OC(C)(C)C1CC=C(C)CC1 (configuration not stated)
inactive: all assays above

Oc1ccc2c(c1)CCC2
inactive: all assays above

CCOC(=O)CC(CC(=O)OCC)(OC(C)=O)C(=O)OCC
inactive: all assays above

CCCC(=O)CC
inactive: all assays above

O=C1OC2(c3ccc(O)cc3Oc3cc(O)ccc32)c2ccccc21
inactive: all assays above

O=S(=O)(O)c1ccc(Cl)cc1
inactive: all assays above

O=C(O)CC(=O)C(=O)O
inactive: all assays above

CCCCCOC(C)=O
32.1 µM (active) and inactive: [1]
inactive: all other assays above

CCCOC(C)=O
inactive: all assays above

CCCC(=O)OCCC(C)C
inactive: all assays above

COC(=O)c1ccc(C(=O)OC)cc1
inactive: all assays above

NC(=O)/N=N/C(N)=O
active: [1] 63.5 µM | [2] 71.2 µM | [3] 7.12 µM and 31.7 µM
inactive: [4]
